# The campaign covered roughly 38,000 compounds. About 1,200 (3.2%) showed an effect of 50% or more. The median lay at about -58%. The full list was thinned out, with strong results kept by preference.
# Tested on: Plasmodium falciparum
# Test: Calibr Malaria Delayed Death Assay SOP
# Format: functional, organism-based
# Set-up: scale not given: in the data most compounds retested in dose-response had high values
# Settings: concentration 4.99e-06 (unit not given; other assays of the set use mol/L)
row,SMILES,Percent Effect
1,O=C(C1CCOCC1)N1CCC2(CC1)CN(c1ccsc1)C(=O)CO2,-132.3%
2,Fc1ccc(OCCCNC2=NCCCN2)cc1.I,2.763%
3,CS(=O)(=O)N1C[C@@H]2COC[C@]2(COCC(=O)N2CCCC2)C1,-14.15%
4,O=C(CCc1cccs1)Nc1ccnn1C1CCS(=O)(=O)C1 (configuration not stated),-51.38%
5,O=C(NC1CC1)N1CCc2ncc(CN3CCOCC3)n2CC1.O=C(O)C(F)(F)F,-16.42%
6,CCc1nc(CN(C)C(=O)c2ccc(OCCCOC)nc2)cs1,-70.62%
7,Cc1ccc(Cn2c(=O)[nH]c3csnc3c2=O)cc1,-6.005%
8,CC(C)(C)OC(=O)N1CCN(S(C)(=O)=O)C2(CCCCC2)C1,-78.85%
9,CCCn1ncc2c(C(=O)NC(C)Cn3cccn3)cc(C3CC3)nc21 (configuration not stated),-124.5%
10,Cc1nnc(NC(=O)NCc2ccc(OC3CCCC3)nc2)s1,2.114%
11,CC(C)c1ccc(C(=O)N2CCOCC2CC(=O)c2ccco2)cn1 (configuration not stated),-33.41%
12,Cn1cc(N2CCC3(CCCN(C(=O)c4ccnn4C)C3)C2=O)cn1 (configuration not stated),-100.5%
13,N#CC1COCCN1C(=O)c1ccc2[nH]cnc2c1 (configuration not stated),-106.6%
14,CC(NCCCc1cnn(C)c1)c1ccc(Cl)s1 (configuration not stated),14.15%
15,c1ccc(Cn2cc(CNc3ncnc4c3CCNCC4)cn2)cc1,-75.72%
16,Cc1cc(NC(=O)NCC2(O)CCCC2)ccn1,-130.9%
17,CN(CCOCC1CC1)C(=O)Nc1ccc([S+](C)[O-])cc1 (configuration not stated),-126.1%
18,O=C(O)C(F)(F)F.O=C(O)C(F)(F)F.c1cncc(OC[C@]23COC[C@H]2CN(Cc2nccs2)C3)c1,-94%
19,Cc1nc(N2CCCC2)ccc1NCc1ccccn1,-6.068%
20,CC(=O)N1CCc2c(nc(N(C)C)nc2NCCCn2ccnc2C)C1,-154.1%
21,CCOCCNC(=O)c1cccnc1Sc1cc(OC)ccc1OC,-83.15%
22,Cc1ncsc1C(=O)OCC1CCN(c2ccccc2)C1 (configuration not stated),9.637%
23,COCCC(=O)N1CCC2(CC1)CC(c1ccccc1)CN(C)C2 (configuration not stated),-5.324%

row,SMILES,Percent Effect
1,Cc1ccccc1C(NC(=O)NCC1(CO)CC1)C1CC1 (configuration not stated),-98.91%
2,Fc1ccc(C2CN(CCc3ccncc3)CCO2)cc1 (configuration not stated),-59.94%
3,O=C(NCC1CC1)c1cc2c(s1)CCN2c1ncccn1,-131.9%
4,CC1=C(CCN2C[C@H](O)[C@@H](N3CCOCC3)C2)C(C)(C)CCC1,77.23%
5,COc1cc(C(C)=O)ccc1OCCNCc1ccco1.Cl,-1.065%
6,CC(C)CC(NC(=O)c1ccn(C)c(=O)c1)c1cccs1 (configuration not stated),-80.8%
7,COc1ncccc1CN1CCC2(CC1)CN(c1ccccn1)CCO2.O=C(O)C(F)(F)F.O=C(O)C(F)(F)F.O=C(O)C(F)(F)F,55.38%
8,Oc1ccc(N2CCC(Cc3ccccc3)CC2)nn1,-73.68%
9,CS(=O)(=O)NCc1nnc2n1CCN(Cc1cccnc1)C2,-124.8%
10,CCCc1ccc(OCCNCc2ccco2)c(OC)c1.Cl,50.1%
11,CC(=O)NCCC(=O)NCC1(c2c(F)cccc2F)CCCC1,-84.52%
12,Cc1cc(CN2CCC(CNS(=O)(=O)c3ccccc3Cl)CC2)c(C)o1,52.45%
13,COCc1ncc(CN(CCN(C)C)Cc2ccc(C)s2)cn1,1.94%
14,O=C(O)C(F)(F)F.O=C(c1ccco1)N1CCOCC2(CCN(C3CCOCC3)C2)C1 (configuration not stated),-3.89%
15,CO[C@H]1CCN(Cc2nccs2)C[C@@H]1Cc1ccccc1,-31.89%
16,Fc1ccc(CN2CCn3cc(Cn4cccn4)nc3C2)cc1.O=C(O)C(F)(F)F,43.38%
17,Cc1cnc(N2CCC3(CCCN(c4ncc(F)cn4)C3)C2)nc1 (configuration not stated),-149.1%
18,CC(C)N(C)[C@@H]1CCN(Cc2ccoc2)[C@H]1Cc1ccccc1,9.124%
19,CN(Cc1cccnc1)[C@@H]1CN(Cc2nccn2C)[C@@H]2CCCO[C@H]12.O=C(O)C(F)(F)F.O=C(O)C(F)(F)F.O=C(O)C(F)(F)F.O=C(O)C(F)(F)F,-14.02%
20,CN(Cc1noc(C2CC2)n1)C1CCN(CCc2cccs2)C1 (configuration not stated),-58.32%
21,FC(F)(F)C1CN(Cc2cccc(OCc3ccccn3)c2)CCO1 (configuration not stated),-40.76%
22,Cc1cc(C)n(C2CCCN(C(=O)Cc3cccs3)C2)n1 (configuration not stated),-45.18%
23,Cn1c(CN2CCOCC2)cc(=O)c(O)c1CN1CCCCC1,-218.7%

row,SMILES,Percent Effect
1,CN(C)C(=O)N1CCN(CCn2nc3ccccn3c2=O)CC1,-59.88%
2,O=C1CC(c2ccccc2F)c2c(n(C3CCCC3)[nH]c2=O)N1 (configuration not stated),-93.23%
3,Cc1c(CN2CC[C@@H](N3CCC(O)CC3)[C@H](O)C2)[nH]c2ccc(F)cc12,-24.81%
4,CCc1c(C)sc2ncnc(N3C[C@H](O)[C@@H](N4CCCC4)C3)c12,60.55%
5,Cn1cc(CN(C(=O)c2ccc3ncsc3c2)C2CC2)cn1,-137%
6,Cc1ccc(-c2n[nH]cc2CNCC2CCN(CC(C)O)CC2)cc1 (configuration not stated),-46.8%
7,CCCc1cc(=O)[nH]c(SCc2ccccn2)n1,-130.6%
8,CN(C)CCC(Nc1nc(N)nc2c1CCNCC2)c1ccccc1 (configuration not stated),-67.64%
9,CC(=O)N(C)c1nc(CN2CCCCC2Cn2cncn2)cs1 (configuration not stated),-131.1%
10,COc1cccc(CC(=O)N2CCCSCC2CN2CCCC2)c1 (configuration not stated),54.27%
11,Cn1cc(CN2C[C@@H]3CCC[C@@H](OCc4cccnc4)[C@@H]3C2)cn1,-83.15%
12,Cc1noc(C)c1CN1CC[C@H]2OCC[C@@]2(C(=O)NCC2CC2)C1.O=C(O)C(F)(F)F,-150.6%
13,CNC(=O)c1cc2c(nc1N(C)C)CCN(c1ncccn1)CC2.O=C(O)C(F)(F)F,-20.28%
14,COC(=O)CN(C)Cc1cc(Br)cs1,-75.79%
15,CN(Cc1ccncn1)C(=O)C1(Oc2ccc(Cl)cc2)CCNCC1,-76.49%
16,CC(C)C(C)N(C(=O)Cn1nc2n(c1=O)CCCCC2)C1CC1 (configuration not stated),-123.2%
17,Cc1ccc(CN(CCN(C)C)Cc2nc3ccccc3[nH]2)s1,60.93%
18,Cc1cccc(OC2CCN(Cc3ncc[nH]3)CC2)c1,7.466%
19,O=C1NC(c2ccccc2)=N[C@@]12CC[C@@H]1CN(Cc3ccoc3)C[C@@H]12,57.5%
20,C1CC(CO[C@@H]2CC[C@H]3[C@H]2OCCN3CC2CCOCC2)CCO1.O=C(O)C(F)(F)F,-39.09%
21,CCOc1ccc(Br)cc1-c1cc(N)[nH]n1.Cl,-27.86%

# From ChEMBL document CHEMBL3988442, “University of Dundee, Small-Polar-MMV Screening Library” (2021)
